“And” between values parts separate entries of the source, which are not always exact repeats. Equal entries are not always repeated. Out of some 16,000 compounds screened, about 5,100 (32%) were called active. Another 25% or so got no clear call; they are omitted. Calls come from the whole dose curve; as a rule, active = well fitted curve in the direction sought with a large enough effect; inconclusive = small, poorly fitted or top-dose-only effect, or effect the other way; inactive = no such curve, though single readings can be large or run the other way. Some of the results follow.
molecular target: Cytochrome P450 3A4 (Homo sapiens) (UniProt P08684); experiment: Cytochrome panel assay with activity outcomes; details: recombinant CYP, pro-luciferin dealkylation, luminescence, p450-cyp3a4; series mostly up to 57.1 µM; activity, negative = inhibition: at the top concentration
Sequence (P08684 whole entry, looked up): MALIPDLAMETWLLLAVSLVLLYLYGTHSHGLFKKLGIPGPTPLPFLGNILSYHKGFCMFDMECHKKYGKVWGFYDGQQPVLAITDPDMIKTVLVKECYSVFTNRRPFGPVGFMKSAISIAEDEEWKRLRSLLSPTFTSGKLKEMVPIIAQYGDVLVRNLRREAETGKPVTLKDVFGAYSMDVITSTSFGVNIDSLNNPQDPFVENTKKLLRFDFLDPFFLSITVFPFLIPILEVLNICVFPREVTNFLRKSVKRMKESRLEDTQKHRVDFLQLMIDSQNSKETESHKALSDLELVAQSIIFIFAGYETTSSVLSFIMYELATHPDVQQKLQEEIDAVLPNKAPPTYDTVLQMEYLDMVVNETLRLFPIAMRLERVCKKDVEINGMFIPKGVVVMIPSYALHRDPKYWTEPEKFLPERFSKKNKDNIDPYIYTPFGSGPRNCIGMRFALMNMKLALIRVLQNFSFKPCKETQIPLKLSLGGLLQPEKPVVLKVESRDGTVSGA
% is set by controls: 0 for no effect and ±100 for the full control effect.

activity, negative = inhibition, inactive:
S=C(S)NCCN1CCNCC1 -13.6% [at 11.4 µM], COC(=O)c1[nH]c(C)c(/C(O)=C2\C(=O)C(=O)N(CCN(C)C)C2c2cccs2)c1C (configuration not stated) -29.9%, COc1nc(/C(N)=N/O)nc(N2CCCCC2)n1 -1.23%, CN(Cc1n[nH]c(=S)n1C)S(=O)(=O)c1ccccc1 -10.1%, CCOC(=O)CCN1C(=O)[C@H]2[C@H]3[C@H](O)[C@H](O)C/C(=N/OC[C@@H](O)COCc4ccco4)[C@@H]3CC[C@@H]2C1=O -16.7% [at 11.4 µM], CC(=O)OC[C@@H]1O[C@H](CCO/N=C\[C@@H](C)[C@H](OCc2ccccc2)C(C)C)C=C[C@@H]1OC(C)=O -26.2% [at 11.4 µM], COc1cc(/C=C/C(=O)O)cc(S(=O)(=O)NCCCO)c1OC -24.1% [at 11.4 µM], Cc1c(Br)c([N+](=O)[O-])nn1CC(=O)NCc1ccccn1 5.47%, O=C(CSCc1c(F)cccc1Cl)NCC1CCCO1 (configuration not stated) -15.8%, O[C@]1(c2ccccc2)c2ccccc2NC2=NCCN21 3.31% [at 11.4 µM], O=C(c1cccc(F)c1)N1CCC2(CC1)CN(c1ccncc1)C2 22.2%, CCOC(=O)c1cnc2cc(-c3ccc(C(C)(C)C)cc3)nn2c1N 7.33%, Nc1ccc(S(=O)(=O)Nc2ccc(Cl)nn2)cc1 -19.2% [at 25.6 µM], C[N+]1(CCCC[N+]2(C)CCCCCCC2)CCCCCCC1 6.39% [at 11.4 µM], CN(C)CCCO[C@H]1[C@@H]2OC(C)(C)O[C@@H]2O[C@@H]1[C@H](O)CO 1.58% [at 25.6 µM], CCCCN1C(=O)C(NC(=O)C2CC2)(C(F)(F)F)C2=C1CC(C)(C)CC2=O (configuration not stated) 5.27% [at 2.29 µM], COc1ccc(N2CCN(C(=N)/C(C(C)=O)=C(\C)O)CC2)cc1 -4.11% [at 2.29 µM], CC(=O)Nc1nnc(SCc2ccc(F)cc2)s1 -13.1%, N[C@@H](Cc1ncccn1)C(=O)O 6.81% [at 11.4 µM], CN(CCCNC(=O)c1ccc(/C=N/O)nc1)CCCN(C)Cc1ccccc1 2.5%, Cc1ccc(C(=O)COC(=O)CNC(=O)Cc2ccccc2)cc1[N+](=O)[O-] -4.57%, Nc1ccccc1Nc1ccccc1 -23.8% [at 11.4 µM], O=C(N/N=C\c1ccc2c(c1)CCC2)c1ccccc1O -19.2% [at 11.4 µM], CCc1c(C(=O)O)[nH]c2ccc(Br)cc12 -8.49%, O=C(O)CCC(=O)c1ccc2ccc3cccc4ccc1c2c34 -10.9% [at 11.4 µM], CN(C)/C(CN1CCN(C=O)CC1)=C1\N=C(c2ccccc2)OC1=O -24.6%, CCCCn1cnc2c(c(CC#N)nn2-c2ccccc2)c1=N -13.4% [at 11.4 µM], CN(C)CN1CSC(=S)N(CN(C)C)C1 -11.6% [at 11.4 µM], O=C1CCCCC(=O)c2ccccc2N1 -7.97%, COc1ccc(Cc2c(N)nc(N)nc2N)cc1 6.23%, CC(=O)Nc1ccnc(-c2cccnc2)n1 5.09%, COc1cccc(OC)c1OCCCN1CCOCC1 -7.58%, COc1ccc(OC)c(N(CC(=O)N2CCc3ccccc3C2)S(C)(=O)=O)c1 7.06%, Cc1cccc(NC(=S)N2CCC(N(C)CC3CCCO3)CC2)c1C (configuration not stated) -16.8%, OCCNc1nc2ccccc2[nH]1 -4.38%, CO[C@H]1COC(=O)CCC[C@H](C)[C@@H](OC)COC(=O)C/C=C\[C@@H]1C -19.5% [at 11.4 µM], CCC1CC2CC(NC(C)=O)C1C2 (configuration not stated) 0.468% [at 2.29 µM], CS(=O)(=O)N1CCC2(CCCN(c3ncccn3)C2)CC1 -23.3%, O=C1C[C@@H](O)[C@@H](O)[C@@H]2[C@H]3C(=O)N(c4ccc(F)cc4F)C(=O)[C@@H]3CC[C@@H]12 -8.71% [at 11.4 µM], CCCC(CCC)C(=O)NNc1cc(=O)c2c(=O)n(C)c(=O)n(C)c2[nH]1 -11.1%, O=c1nc(-c2ccccc2)cc(C(F)(F)F)[nH]1 6.38%, CCOc1cc(C2NN=C(c3ccccc3)S2)ccc1OCc1ccccc1Cl (configuration not stated) 7.68% [at 2.29 µM], COCCNC(=O)c1sc2nc(-c3ccccc3)cn2c1C -8.11%, CC(=O)COc1ccc2c(C)c(C)c(=O)oc2c1 -1.64% [at 2.29 µM], O=C(O)Cn1c(-c2ccccc2)nc2ccccc21 3.83%, COCn1c2ccccc2c2nnc(C(C)=O)nc21 7.63% [at 11.4 µM] and -20.9% [at 11.4 µM], CCOC(=O)c1[nH]c(C)c(C)c1C -10.8%, CCCS(=O)(=O)N1CCCC(C(=O)NCCCOCC)C1 (configuration not stated) -4.59%, Fc1cccc(F)c1C(Nc1nncs1)Nc1nncs1 -16.1% [at 11.4 µM], Cc1nc(SCC(=O)c2cc3ccccc3oc2=O)c(C#N)c(C)c1C(=O)Nc1ccccc1 25.5%

AC50, inactive:
Cc1cccc[n+]1CC(=O)Nc1ccc([N+](=O)[O-])cc1Cl, Cc1c(C(c2cccc([N+](=O)[O-])c2O)c2c(C)n(C)n(-c3ccccc3)c2=O)c(=O)n(-c2ccccc2)n1C

AC50, active:
Cn1c(CNC(=O)Nc2ccccc2)nnc1SCc1ccccc1 14.1 µM, COc1ccc(CNC(=O)C(c2ccc(C)cc2)N(Cc2cccs2)C(=O)c2ccc3c(c2)OCCO3)cc1 (configuration not stated) 1 µM, COc1cccc(CNCCc2c[nH]c3ccccc23)c1OCc1ccccc1F 4.47 µM, N#CC1=C(SCC(N)=O)NC2=C(C(=O)c3ccccc32)C1c1ccc(Cl)cc1 (configuration not stated) 10 µM, O=C(c1cc(C(F)(F)F)cc(C(F)(F)F)c1)N1CCC[C@@]2(CCN(Cc3nccs3)C2)C1 3.16 µM, COc1ccc(C(C(=O)NCc2ccccc2)N(Cc2cccs2)C(=O)c2cnccn2)cc1 (configuration not stated) 0.708 µM, COc1cc(-c2nnc(COC(=O)c3c4c(nc5ccccc35)CCCC4)o2)cc(OC)c1OC 4.47 µM, COCCn1c(=O)c(-c2cccs2)nc2cnc(Oc3ccccc3)nc21 20 µM, O=C(Nc1nnc(C2CC2)s1)C1Cc2ccccc2CN1S(=O)(=O)c1ccccc1F (configuration not stated) 7.08 µM, Cc1[nH]n(C(C)(C)C)c(=O)c1Sc1ccc(Cl)cc1 15.8 µM, Cc1cc2ccccc2n1CCNC(=O)C1CCCC1 4.47 µM, O=C(NCCc1ccc(Cl)cc1)C1CCN(S(=O)(=O)N2CCC3(CC2)OCCO3)CC1 3.55 µM, CNC(=S)N1CCN(c2ccccc2OC)CC1 10 µM, O=C(COC(=O)c1cccnc1Nc1cccc(C(F)(F)F)c1)NCc1ccc2c(c1)OCO2 0.501 µM, N=C1/C(=C\c2ccc(SCc3ccco3)o2)C(=O)N=C2SC=NN12 3.98 µM, Cc1noc(C)c1-c1nccc(-n2ccnc2)n1 1.26 µM, Cc1nc2c(C(=O)NCc3ccc4c(c3)OCO4)c[nH]n2c(=O)c1Cc1ccccc1F 2.24 µM, Oc1[nH]c2ccccc2c1/C=N/c1nccs1 15.8 µM, COc1ccc(CNC(=O)Nc2cccs2)cc1OC 22.4 µM, Cc1ccsc1-c1nc(-c2ccccc2)c(-c2ccccc2)[nH]1 14.1 µM, CCOC(=O)C(C)CC(C)C(=O)N1CCOCCN(C(=O)C(C)CC(C)C(=O)OCC)CCOCC1 (configuration not stated) 11.2 µM, COCCNc1ncnc2ccc(-c3cccc(NS(C)(=O)=O)c3)cc12 15.8 µM, O=c1oc2cc(Oc3c([N+](=O)[O-])cc(C(F)(F)F)cc3[N+](=O)[O-])ccc2c2c1CCCC2 14.1 µM, O=C(Nc1cccc(F)c1)N1CCCC2(CCN(C(=O)c3cc(C(F)(F)F)cc(C(F)(F)F)c3)CC2)C1 12.6 µM, CN(C)C(=O)c1ccc(-c2nc(NCc3cccnc3)c3ccccc3n2)cc1 12.6 µM, O[C@@H](C1=C/C(=C\c2ccncc2)c2ccccc21)c1ccncc1 0.794 µM, Cc1ccc(CCN2CC(C(=O)NC3CCCC3)CC2=O)cc1 (configuration not stated) 15.8 µM, c1ncc(-c2ccoc2)c(NC2CC2)n1 7.94 µM, CCOC(=O)C1=C(c2ccccc2)N=c2s/c(=C\c3cccc(O)c3)c(=O)n2C1c1cccs1 (configuration not stated) 15.8 µM, CC(C)(C)c1cc(/C=C(\C#N)C(N)=S)cc(C(C)(C)C)c1O 3.98 µM, COc1ccc(NC(C)=O)cc1NC(=O)CN1CCN(C2c3ccccc3-c3ccccc32)CC1 10 µM, Cc1nn(C(C)C(=O)Nc2sc3c(c2C#N)CCCC3)c(C)c1[N+](=O)[O-] (configuration not stated) 15.8 µM, S=C(NCc1ccccn1)Nc1cccc(Cl)c1 10 µM, CCCc1nnc(SCC(=O)N2CCCCC2C)n1CC1CCCO1 (configuration not stated) 12.6 µM, C=CCOC(=O)/C(=C\c1cccc2ccccc12)NC(=O)c1ccccc1 0.2 µM, O=C(CCCN1C(=O)C2C3C=CC(C3)C2C1=O)N1CCN(c2ccccc2)CC1 (configuration not stated) 0.794 µM, Cc1cccc(CNc2nc(-c3ccoc3)nc3ccccc23)c1 6.31 µM, CC(=O)NCCNc1nc(-c2c(C)noc2C)nc2ccccc12 15.8 µM, COc1ccccc1-c1cc(C(=O)Nc2cc(C)n(Cc3ccc(Cl)cc3)n2)no1 15.8 µM, CCOC(=O)c1sc2nc(CC(=O)OC)nc(NCc3ccc(F)cc3)c2c1C 4.47 µM, Cc1cccc(OCC(=O)NNC(=O)CSc2ncc(C#N)c(N)n2)c1 14.1 µM, C[C@H]1C2=C3C(CC[C@H]4C(OCc5ccc(F)cc5C(F)(F)F)OC[C@](C)([C@@H]34)N(C(=O)OC(C)(C)C)C2)C2COC(=O)OCC21 (some centres not stated) 20 µM, COc1ccc(C2Nc3ccccc3C(=O)N2Cc2ccco2)cc1COc1ccc([N+](=O)[O-])cc1 (configuration not stated) 4.47 µM, Cc1ccccc1N1CCN(S(=O)(=O)C[C@@]23CC[C@H](C[C@H]2NC(=O)[C@@H](N)CCS(C)(=O)=O)C3(C)C)CC1 3.16 µM, Cc1ccc(S(=O)(=O)N(CC(=O)N/N=C/c2ccc(F)cc2)c2cccc3cccnc23)cc1 1.26 µM
